In PubChem BioAssay AID485297 (National Center for Advancing Translational Sciences (NCATS), 2010):
The campaign covered roughly 320,000 compounds. About 9,100 (2.8%) were called active. Not shown: some 3% with an inconclusive outcome. Calls come from the whole dose curve; as a rule, active = well fitted activation curve with a large enough effect; inconclusive = small, poorly fitted or top-dose-only effect; inactive = no such curve, though single readings can be large or run the other way. This excerpt belongs to a sample that is enriched for actives.

Test: qHTS Assay for Rab9 Promoter Activators; note: nearly all actives have a fitted effect of over 60% in size; for activation, negative = inhibition: % of control where 0% means no effect
Conditions: Huh7 Rab9 promoter-luciferase reporter, luminescence, 24 h; series mostly up to 9.22 µM; activation, negative = inhibition: at the top concentration
Description: NIH Chemical Genomics Center [NCGC] NIH Molecular Libraries Probe Production centers Network [MLPCN] MLPCN Grant: MH089537-01 Assay Submitter (PI): Yiannis A. Ioannou NCGC Assay Overview: Niemann Pick Type C (NPC) is a rare neurodegenerative lipidosis that is characterized by lipid storage in the endosomal/lysosomal system. Treatment modalities for this devastating disease are currently non-existent due to the severe obstacles associated with accessing the central nervous system with proteins or genes (Ioannou, 2000). We have developed a new paradigm, termed "Orphan Receptor Bypass Therapy" (ORByT), to address these disorders. This paradigm posits the existence of endogenous "suppressor" proteins whose expression can dramatically improve LSD pathogenesis. The goal is the identification/discovery of small chemical compounds that can modulate the expression of these proteins and provide a new treatment modality for these devastating disorders. One such protein whose overexpression reverses aspects of the NPC phenotype is Rab9. We have developed and optimized a cell based luciferase reporter assay in 1536 well format for the identification of up-regulators of the Rab9 promoter.
The Rab9 promoter is cloned in front of the luciferase reporter gene, therefore […] promoter activation results in luciferase expression. Frozen stock of the Rab9 promoter transfected Huh7 cells were obtained from the laboratory of Dr. Yiannis Ioannou (The Mount Sinai School of Medicine, New York, NY). Cells were propagated and maintained at NCGC in medium containing RPMI-1640 supplemented with 10% FBS, 2mM L-glutamine, and 50ug/ml penicillin/streptomycin. Cells were harvested in and plated for assays in OP-MEM I reduced-serum medium supplemented with 10% FBS. The Amplite luciferase reporter gene assay kit was purchased from ABD Bioquest and prepared/stored according to manufacturers recommendations. qHTS Assay Setup: 1.Dispensed 5ul of Huh7 cells stably expressing Rab9-luciferase at a density of 1500 cells per well 1536-well plates. 2.Incubate cells at 37C, 5% CO2, and 95% humidity for 2 hours. 3.Transferred 23nl per well of compound in DMSO solution. 4.Incubated at 37C, 5% CO2, and 95% humidity for 24 hours. 5.Dispensed 3ul per well of Amplite reagent(ABD Bioquest) per well. 6.Incubate at ambient for 10 minutes. 7.Read using the luminescence protocol on the ViewLux plate reader (Perkin Elmer).
Potency is the fitted concentration of half-maximal effect.

| SMILES | activation, negative = inhibition | Potency |
| --- | --- | --- |
| CC(C)(CNC(=O)Cc1ccc(Cl)cc1Cl)N1CCOCC1 | -1.21% (inactive) |  |
| Brc1ccc(CN2CC[C@H]3C=CCc4cccc(c43)C2)cc1 | -3.17% (inactive) |  |
| N#C/C(=C(/O)COC(=O)COc1ccc(Cl)cc1)c1nc2ccccc2[nH]1 | -0.0556% (inactive) |  |
| O=S(=O)(Nc1ccc(-n2cnnn2)cc1)c1ccc(Cl)cc1 | 2.76% (inactive) |  |
| COc1ccccc1CNC(=O)CCCN1C(=O)NC2(CCCC2)C1=O | -12.7% (inactive) |  |
| CC(=O)c1sc(NC(=O)C2=NN(c3ccccc3)C(=O)CC2)nc1C | 0.789% (inactive) |  |
| Cc1cc(C(=O)CSc2nc(N)cc(=O)[nH]2)c(C)n1-c1cccc(F)c1 | -19.8% (inactive) |  |
| COc1ccc(NC(=O)c2ccc(OC)cc2)cc1 |  | 1410 nM (active) |
| CCc1cc(C(=O)Nc2nnc(C3CC3)s2)sc1C | 26.1% (inactive) |  |
| COc1ccc(OC)c(/C=C/C(=O)c2ccc3c(c2)OCO3)c1 | -4.56% (inactive) |  |
| CN(C(=O)CSc1nnc(-c2ccc(C(C)(C)C)cc2)n1C)C1CCS(=O)(=O)C1 (stereo not drawn) | 1.79% (inactive) |  |
| S=C(Nc1cccnc1)Nc1ccccn1 | -1.03% [at 1.84 µM] (inactive) |  |
| Cc1ccc(S(=O)(=O)N(NC2=NS(=O)(=O)c3ccccc32)C(=O)c2ccccc2)cc1 | 0.999% (inactive) |  |
| COc1ccc(OCc2cccc(C(=O)N3CCCC3)c2)cc1 |  | 398 nM (active) |
| Cc1nnc(C)n1/N=C/c1ccc(C(C)C)cc1 | 0.524% (inactive) |  |
| COc1cc(OC)c(N2CC(C(=O)Nc3cc(Cl)ccc3N3CCOCC3)CC2=O)cc1Cl (stereo not drawn) | -16.4% (inactive) |  |
| Nn1c(SCC(=O)Nc2nccs2)nnc1-c1ccco1 | -2.6% (inactive) |  |
| COc1ccc(C(=O)NC2CCN(C(=S)Nc3ccccc3)CC2)cc1 | 3.06% (inactive) |  |
| COc1ccc(-n2c(-c3ccc(OC)c(OC)c3)n[nH]c2=S)cc1 | 0.467% (inactive) |  |
| O=C(NCCC1=CCCCC1)c1ccc(Cl)c([N+](=O)[O-])c1 | 3.78% (inactive) |  |
| Cc1ccc(S(=O)(=O)N2CCC(C(=O)NCC3CCCO3)CC2)cc1 (stereo not drawn) | -3.61% (inactive) |  |
| CC(=O)c1sc(N/N=C/c2ccc(C(C)C)cc2)nc1C |  | 794 nM (active) |
| CCCCSc1nnc(-c2ccc(C)cc2)o1 |  | 1580 nM (active) |
| O=C(NCCc1csc(-c2ccccc2)n1)c1ccccc1F | 6.61% (inactive) |  |
| CCOC(=O)c1sc(=NC(=O)c2ccc(Br)cc2)n(C)c1C | 0.397% (inactive) |  |
| N#Cc1ccc(OCc2nnc(-c3ccc([N+](=O)[O-])cc3)o2)cc1 | 29.6% (inactive) |  |
| O=C(NCCC1=CCCCC1)c1ccc(-n2cncn2)cc1 |  | 3160 nM (active) |

| SMILES | activation, negative = inhibition | Potency |
| --- | --- | --- |
| O=C(CCNC(=O)c1ccc(Br)cc1)NCCCc1ccccc1 | -0.377% (inactive) |  |
| O=C(Nc1ccc(Sc2ccc(Br)cc2)cc1)c1ccco1 | 0.424% (inactive) |  |
| COc1cc(OC)cc(C(=O)NCC(=O)N2CCCCCCC2)c1 | 1.42% (inactive) |  |
| COc1ccc(CNC(=O)COC(=O)c2c(C)nn(-c3ccccc3)c2C)cc1OC | -7.89% (inactive) |  |
| NC(=O)c1ccsc1NC(=O)COC(=O)COc1ccc(C=O)cc1 | 2.6% (inactive) |  |
| CCN(CC)CCN1C(=O)C(=O)/C(=C(/O)c2ccccc2)C1c1ccccc1F (stereo not drawn) | -0.0008% (inactive) |  |
| CNS(=O)(=O)c1cccc(C(=O)OCC(=O)N2c3ccccc3NC(=O)C2(C)C)c1 | -3.9% (inactive) |  |
| CC(C)C(=O)Nc1c(O)c2ccccc2[nH]c1=O | -2.25% (inactive) |  |
| COc1ccc(NC(=O)C2COc3ccccc3O2)cc1 (stereo not drawn) |  | 3160 nM (active) |
| O=C(O[C@H]1[C@H](Cc2ccccc2)NS(=O)(=O)[C@H]2C[C@@H]3C=C[C@]12O3)c1ccc([N+](=O)[O-])cc1 | -4.99% (inactive) |  |
| Brc1ccc(-c2csc(N/N=C/c3cccnc3)n2)cc1 | 9.43% (inactive) |  |
| O=C(Nc1cccc2cccnc12)c1cccc(Cl)c1 | 2.18% (inactive) |  |
| CC(NC(=O)COC(=O)c1ccc2c(c1)OCO2)c1ccccc1 (stereo not drawn) | -2.93% (inactive) |  |
| Cc1ccc(S(=O)(=O)N2CCCCC2)cc1NC(=O)c1cccnc1 | 0.0836% (inactive) |  |
| NC(=O)Cc1ccc2sc(-c3ccccc3)nc2c1 |  | 3550 nM (active) |
| O=C(c1cnn(-c2ccc(Cl)cc2)c1)c1ccccc1O |  | 3550 nM (active) |
| O=C(c1ccccc1)N1CCN(C(=O)N2CCCCC2)CC1 | 1.56% (inactive) |  |
| CCCCn1c(N)c(N(CCC(C)C)C(=O)COC(=O)c2ccc(CC)cc2)c(=O)[nH]c1=O | -0.386% (inactive) |  |
| Cc1ccc(C(=O)Nc2ncccc2C)cc1S(=O)(=O)N1CCOCC1 | -2.03% (inactive) |  |
| Nc1ccc(-c2nnc(-c3ccccc3)o2)cc1 |  | 3980 nM (active) |
| Cc1ccccc1Nc1nc(N)nc(CN2CCN(c3ccccn3)CC2)n1 | 1.52% (inactive) |  |
| O=C(Nc1ccc(NC(=O)c2cccs2)cn1)c1ccco1 |  | 316 nM (active) |
| CCOc1ccc2oc(C(=O)N(CC)CC(=O)Nc3ccc(NC(C)=O)cc3)c(C)c2c1 | -1.55% (inactive) |  |
| CCO/N=C(/C)c1c(O)cc(-c2ccccc2)n(-c2ccccc2)c1=O | -1.37% (inactive) |  |
| Cc1ccc(S(=O)(=O)N2CCCCC2)cc1NC(=O)[C@@H]1CCCN1C(=O)c1cccs1 | -3.33% (inactive) |  |
| CCN(CC(=O)NCCc1ccccc1)S(=O)(=O)c1ccc(C)cc1 | 1.84% (inactive) |  |
